Inconclusive results are not listed. Unmarked numbers belong to inactive results. Activity calls are given as the source filed them. Calls come from the whole dose curve; as a rule, active = well fitted inhibition curve with a large enough effect in the signal ratio in the repeat runs (not every such curve was filed as active); inconclusive = weak or mixed curves; inactive = flat fitted curve, though single readings scatter; the % refers to the signal ratio.
What follows are compounds tested against Progesterone receptor (Homo sapiens) (UniProt P06401) (assay: qHTS assay to identify small molecule antagonists of the progesterone receptor (PR) signaling pathway (AID 1346795)). Conditions: PR-UAS-bla HEK293T, beta-lactamase FRET ratio, 16 h; series mostly up to 92.4 µM; activity change, negative = inhibition: at the top concentration.
Sequence of Progesterone receptor (Homo sapiens) (P06401 whole entry, looked up): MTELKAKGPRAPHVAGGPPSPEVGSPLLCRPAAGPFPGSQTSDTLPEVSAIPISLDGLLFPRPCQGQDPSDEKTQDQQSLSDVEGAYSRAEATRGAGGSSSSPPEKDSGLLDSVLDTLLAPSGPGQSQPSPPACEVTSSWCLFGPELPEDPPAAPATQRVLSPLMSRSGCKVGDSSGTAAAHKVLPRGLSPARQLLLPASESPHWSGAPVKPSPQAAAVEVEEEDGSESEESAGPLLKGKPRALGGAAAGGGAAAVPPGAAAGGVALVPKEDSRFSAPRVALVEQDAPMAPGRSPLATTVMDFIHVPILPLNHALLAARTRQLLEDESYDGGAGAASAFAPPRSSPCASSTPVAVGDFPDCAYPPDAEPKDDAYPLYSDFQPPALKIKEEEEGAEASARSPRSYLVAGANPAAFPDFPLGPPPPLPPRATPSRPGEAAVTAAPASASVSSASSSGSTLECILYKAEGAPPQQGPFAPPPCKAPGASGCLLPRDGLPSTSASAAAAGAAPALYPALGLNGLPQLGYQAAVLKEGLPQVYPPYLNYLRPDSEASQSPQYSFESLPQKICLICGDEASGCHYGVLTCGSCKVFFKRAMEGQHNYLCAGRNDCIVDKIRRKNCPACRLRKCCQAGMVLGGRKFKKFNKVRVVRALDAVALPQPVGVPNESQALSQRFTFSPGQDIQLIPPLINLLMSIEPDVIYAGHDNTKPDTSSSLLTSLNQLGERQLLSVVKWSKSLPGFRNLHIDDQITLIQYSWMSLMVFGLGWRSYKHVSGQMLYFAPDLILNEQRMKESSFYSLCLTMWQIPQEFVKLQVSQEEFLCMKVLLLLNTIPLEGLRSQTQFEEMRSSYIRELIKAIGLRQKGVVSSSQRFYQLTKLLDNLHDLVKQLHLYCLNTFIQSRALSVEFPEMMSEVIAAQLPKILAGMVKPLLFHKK
Source text: National Center for Advancing Translational Sciences [NCATS]
NIH Chemical Genomics Center [NCGC]
U.S. Environmental Protection Agency [EPA]
National Institutes of Environmental Health Sciences [NIEHS]
National Toxicology Program [NTP]
U.S. Food and Drug Administration [FDA]
Progesterone receptor (PR), a nuclear hormone receptor, plays an important role in development, metabolic homeostasis and reproduction. […] Endocrine disrupting chemicals (EDCs) and their interactions with steroid hormone receptors like PR causes disruption of normal endocrine function. To identify the compounds that inhibit PR signaling, a PR-UAS-bla GripTite cell line i.e. PR-UAS-bla HEK293T (Invitrogen, Carlsbad, CA, USA) containing a beta-lactamase reporter gene under the control of an Upstream Activator Sequence (UAS) was used to screen Tox21 10K compound library.
Tox21 Assay Protocol Summary:
PR-UAS-bla HEK293T cells were dispensed at 3,000 cells/4 uL of assay medium containing 2% charcoal stripped FBS per well into black wall/clear-bottom 1536-well plates using a Multidrop Combi (ThermoFisher Scientific, Waltham, MA) dispenser. After the assay plates were incubated at a 37C and 5% CO2 for 6 hr, 23 nL of compounds dissolved in DMSO, positive controls or DMSO only was transferred to the assay plate by a Pintool station (Kalypsys, San Diego, CA), followed by addition of 1 uL (1nM as final concentration) of Promegestone (R5020) in assay medium using a BioRAPTR FRD (Flying Reagent Dispenser, Aurora Discovery, San Diego, CA). The plates were incubated at 37C and 5% CO2 for 16 hr. Then 1 uL of LiveBLAzer B/G FRET substrate was added using a FRD. After the plates were incubated at room temperature for 2 hours, fluorescence intensity was measured by an Envision plate reader (PerkinElmer, Shelton, CT).
% is set by controls: 0 for no effect and ±100 for the full control effect; potency is the fitted concentration of half-maximal effect.

Structure (SMILES)	activity change, negative = inhibition	Potency
CCCCC(=O)Cl	-0.313%	–
CCC(=O)c1ccccc1	5.18%	–
[O]=[Cd]	0.85%	–
CC(C1CC1)C(O)(Cn1cncn1)c1ccc(Cl)cc1 (stereo not given)	–	48.3 µM (active)
Nc1cnn(-c2ccccc2)c(=O)c1Cl	11%	–
CCc1cc2c(s1)-n1c(C)nnc1CN=C2c1ccccc1Cl	-22.8% [at 42.5 µM]	–
CN1CCC(O)(c2ccc(F)cc2)C(C(=O)c2ccc(F)cc2)C1 (stereo not given)	2.38% [at 42.5 µM]	–
CC(Cl)(Cl)[N+](=O)[O-]	-13.1%	–
C(CCOCC1CO1)COCC1CO1 (stereo not given)	13.5%	–
c1ccc(N2CCNCC2)cc1	5.51% [at 42.5 µM]	–
CN(N=O)C(N)=O	0.478%	–
COc1cc(OC)nc(Sc2cccc(Cl)c2C(=O)O)n1	12.4%	–
CC(N)=S	14.6%	–
C[C@]12CC[C@H]3[C@@H](CC=C4C[C@@H](O)CC[C@@]43C)[C@@H]1CC[C@@H]2O	6.57% [at 42.5 µM]	–
COP(=S)(OC)Oc1c(Cl)cc(C)cc1Cl	–	27.3 µM (active)
O=C(N[C@H]1CN2CCC1CC2)c1cc2ccoc2cn1	7.14%	–
OC(c1ccc(F)cc1)(c1cncnc1)c1ccccc1Cl (stereo not given)	–	48.6 µM (active)
C=C(C)CN(CC)c1c([N+](=O)[O-])cc(C(F)(F)F)cc1[N+](=O)[O-]	-3.45%	–
[As]#[In]	8.7%	–
CC(C)COP(=O)(OCC(C)C)OCC(C)C	5.94%	–

Structure (SMILES)	activity change, negative = inhibition	Potency
CCOP(=S)(OCC)Oc1nc(Cl)n(C(C)C)n1	-9.51%	–
CCS(=O)(=O)C(C)(C)S(=O)(=O)CC	3.01% [at 42.5 µM]	–
CC(C)CC#N	8.6%	–
N#Cc1c(Cl)cccc1Cl	12.7%	–
CCCCc1c(C)nc(NCC)[nH]c1=O	-5.74%	–
COc1ncc(F)c2nc(S(=O)(=O)Nc3c(F)cccc3F)nn12	14.2% [at 42.5 µM]	–
CNCC(=O)c1ccc(O)c(O)c1	5.18% [at 42.5 µM]	–
C=CCC1=C(C)[C@@H](OC(=O)[C@@H]2[C@@H](C=C(C)C)C2(C)C)CC1=O	–	27.3 µM (active)
CC(C(=O)c1ccccc1)N(C)C (stereo not given)	9.06% [at 42.5 µM]	–
CN1CCC(N(Cc2ccccc2)c2ccccc2)CC1	-21.7% [at 42.5 µM]	–
CCC(C)n1c(=O)[nH]c(C)c(Br)c1=O (stereo not given)	4.46%	–
O=C(Nc1ccccc1)c1ccccc1I	–	54.5 µM (active)
NC(=O)O	7.77%	–
O=C(O)c1cccc(Cl)c1	0.264%	–
Cc1coc2c1CCC(C)C2 (stereo not given)	-4.6%	–
CCCCP(CCCC)CCCC	0.929%	–
COc1ccc(C(=O)N2CCCC2=O)cc1	0.866% [at 42.5 µM]	–
O=C(CCN1CC1)OCC(CO)(COC(=O)CCN1CC1)COC(=O)CCN1CC1	2.67%	–
CC(C)(C)NCC(O)c1cc(Cl)c(N)c(Cl)c1 (stereo not given)	3.83% [at 42.5 µM]	–
Cc1ccccc1CO[C@@H]1C[C@@]2(C(C)C)CC[C@]1(C)O2	-28.8%	–
